In PubChem BioAssay (NCI) one finds growth data, which are given here for seven compounds.

Common to all, as to test: NCI-60 one-dose screen, 48 h (100 = growth as untreated, 0 = no growth, -100 = all killed)
What all share (settings): 10 µM unless noted

In experiment [1] the test system is NCI-H23 lung.
The subject of experiment [2] is NCI-H226 lung.
Experiment [3] has as its system NCI-H322M lung.
The test system of experiment [4] is HOP-62 NSCLC.
The subject of experiment [5] is NCI-H460 lung.
The test system of experiment [6] is HOP-92 NSCLC.
Experiment [7] deals with NCI-H522 lung.
The subject of experiment [8] is A549/ATCC NSCLC.
Experiment [9] concerns 786-0 renal.
The test system of experiment [10] is COLO 205 colon.
Experiment [11] deals with DU-145 prostate.
Experiment [12] relates to K-562 leukemia.
Experiment [13] deals with MALME-3M melanoma.
Experiment [14] has as its system MDA-MB-231 breast.
The test system of experiment [15] is RXF 393 renal.
In experiment [16] the test system is SF-268 CNS.
The subject of experiment [17] is SF-295 CNS.
Experiment [18] deals with SF-539 CNS.
Experiment [19] deals with UACC-257 melanoma.
The test system of experiment [20] is M14 melanoma.

Compounds without any hit were thinned out: in the full panel of roughly 83,000, 20% have a hit.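 Values shown are percent growth following 48 h exposure of cells in 96-well plates to a single concentration of compound; below 10 was considered active.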 Values without a mark were called inactive. Active and inactive are the calls of the source.

In the case of `COc1ccc(C(=O)N2NC(=O)/C(=C/c3ccc(F)cc3)N=C2c2ccccc2)cc1`, the growth was 92.2% in experiment [1]; 96.5% in experiment [2]; 92% in experiment [3]; 99.3% in experiment [4]; 104% in experiment [5]; 93.7% in [6]. Also, the growth in [7] is 93.3%; in [8], 86.4%; in [9] it was 78.9%; in [10] it was 119%; in experiment [11], 113%; in experiment [12] it was 94.4%. The growth in experiment [13] was 91.4%; in experiment [14], 88.1%; in [15] it was 94.5%; in [16], 105%; in experiment [17], 80.4%; in experiment [18] it was 97%. For the same compound, the growth was 99.3% in experiment [19] and 87.2% in experiment [20].
`COc1cc([N+](=O)[O-])c2ncccc2c1O`: the growth in experiment [1] was -9.28% (active); in [2] it was 5.16% (active); in experiment [3], 2.58% (active); in experiment [4] it was 5.92% (active); in experiment [5], 2.09% (active); in [6], 79.4%. In addition, the growth was 42.5% in experiment [7]; -16.5% (active) in experiment [8]; 108% in experiment [9]; -67.8% (active) in experiment [10]; 8.92% (active) in experiment [11]; 130% in [12]. Besides, the growth in experiment [13] was -25.9% (active); in experiment [14] it was 98.6%; in experiment [15], 93.3%; in [16] it was 88.2%; in [17], 3.61% (active); in experiment [18] it was 24.3%. In addition, the growth in [19] is 48%; in experiment [20], -23.9% (active).
`CCCCNC(=O)Oc1ccc(/C(=C(\C)c2ccccc2)c2ccc(OCCN(CC)CC)cc2)cc1`: the growth was 77.5% in experiment [1]; 85.4% in experiment [2]; 86.3% in experiment [3]; 88.2% in [4]; 56.1% in experiment [5]; 43.3% in experiment [6]. For the same compound, the growth is 53.4% in experiment [7]; 62.2% in [8]; 67.3% in experiment [9]; 58.5% in experiment [10]; 89.3% in [11]; 8.28% (active) in experiment [12]. Besides, the growth in experiment [13] is 76.1%; in experiment [14] it was 103%; in experiment [15], 52.8%; in experiment [16], 68.5%; in [17] it was 91.1%; in experiment [18], 48.3%. For the same compound, the growth in experiment [19] is 19.3%; in experiment [20], 6.41% (active).
As for `COc1ccc(-n2c(=O)sc3c(Cl)nc(C)nc32)c(OC)c1`, the growth was 79.8% in experiment [1]; 99.4% in experiment [2]; 96.5% in [3]; 86.1% in experiment [4]; 57.4% in experiment [5]; 76.9% in [6]. The growth in experiment [7] was 78.5%; in [8], 98.7%; in [9], 99.2%; in experiment [10], 99.4%; in experiment [11], 84.3%; in experiment [12], 24.9%. In addition, the growth is 101% in experiment [13]; 80.4% in experiment [14]; 93.5% in experiment [15]; 63.3% in [16]; 104% in experiment [17]; 105% in experiment [18]. The growth in experiment [19] is 85.1%; in [20] it was 75.7%.
On to `Cc1cc(N)n(S(=O)(=O)c2oc(-c3ccccc3)nc2C#N)n1`, for which the growth in [1] is 90.3%; in experiment [2], 89.6%; in experiment [3] it was 98.4%; in experiment [4] it was 95%; in [5] it was 106%; in experiment [6], 91.5%. For the same compound, the growth was 24.4% in experiment [7]; 95.3% in experiment [8]; 90.1% in experiment [9]; -34% (active) in experiment [10]; 103% in [11]; 7.1% (active) in experiment [12]. The growth is -49% (active) in experiment [13]; 94.1% in experiment [14]; 92.3% in experiment [15]; 103% in experiment [16]; 101% in [17]; 108% in experiment [18]. In addition, the growth in [19] was 101%; in experiment [20] it was 84.5%.
Regarding `COc1ccc(C(=O)N2NC(=O)/C(=C/c3ccccc3F)N=C2c2ccccc2)cc1`, the growth was 93.5% in experiment [1]; 104% in experiment [2]; 110% in experiment [3]; 108% in experiment [4]; 106% in [5]; 96.8% in [6]. Besides, the growth in experiment [7] is 102%; in [8], 96.2%; in [9], 102%; in experiment [10], 122%; in [11], 115%; in experiment [12], 104%. Besides, the growth in experiment [13] is 109%; in [14], 106%; in [15] it was 106%; in experiment [16] it was 105%; in experiment [17], 101%; in [18], 131%. The growth is 99.7% in [19] and 111% in [20].
Regarding `CCNc1nc(S(=O)(=O)CC)nc2ccccc12`, the growth in experiment [1] is 103%; in experiment [2], 102%; in experiment [3] it was 104%; in [4], 96.1%; in [5], 101%; in experiment [6], 104%. In addition, the growth in experiment [7] is 81.8%; in experiment [8], 105%; in [9], 101%; in [10], 114%; in [11], 103%; in experiment [12] it was 85.2%. In addition, the growth in experiment [13] is 83.3%; in [14], 102%; in experiment [15], 107%; in experiment [16], 92.3%; in experiment [17] it was 105%; in experiment [18] it was 88.3%. Besides, the growth in experiment [19] was 85.5%; in experiment [20], 96.8%.
